Screening data as filed in PubChem.
TbPYK inhibitor = T. brucei pyruvate kinase inhibition. Q57TT1. TbPYK enzyme, Kinase-Glo Plus ATP luminescence, 45 min. Potency, µM (doses to about 76.8 µM), actives largely listed as inhibitors. 0.12% of 410,000 active. AID 624173; further: nearly all actives have a fitted effect of over 50% in size
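ADP (130 uM final) triggers the TbPYK reaction after compound addition; incubation is 45 min at room temperature. Kinase-Glo Plus is then added and luminescence imaged. Normalized data are fitted to concentration-effect curves.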
Giardia FBPA inh = inhibitors of Giardia lamblia fructose-1,6-bisphosphate aldolase; A8B2U2; 0.71% of 290,000 active; purified Giardia FBPA; Potency, µM (titrated, usually from 59.6 µM), most hits filed as inhibitors; further: nearly all actives have a fitted effect of over 55% in size
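Giardia FBPA (40 nM reagent) was preincubated 10 min at RT with compound (up to 57.5 uM final), then substrate plus GAPDH/TPI/NAD/arsenate coupling system with diaphorase/resazurin was added; resorufin fluorescence (525/598 nm) was read after 20 min.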
RE007 growth inh = less growth of the S. pombe RE007 Vpr strain; S. pombe RE007 Vpr strain, BacTiter-Glo ATP luminescence, 24 h; Potency, µM (titrated, usually from 92.2 µM), usual class: inhibitors; 0.21% of 360,000 active; AID 651644; active means well fitted falling curve with a large enough effect; inconclusive means small, poorly fitted or top-dose-only effect; inactive means no such curve, though single readings can be large or run the other way; further: nearly all actives have a fitted effect of over 50% in size
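Fission yeast strain RE007, carrying one chromosomally integrated HIV-1 vpr copy, was seeded at OD 0.01 in PMG+AL medium with 23 nL pinned compound. After 24 h at 30 °C and 99% humidity, viability was read by BacTiter-Glo luminescence.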
LmPK inh = inhibitors of Leishmania mexicana pyruvate kinase. purified LmPK, Kinase-Glo ATP luminescence, 1 h. Potency, µM (doses to about 57.5 µM), actives largely listed as inhibitors. 0.37% of 290,000 active
Target sequence (Q27686 whole entry, looked up): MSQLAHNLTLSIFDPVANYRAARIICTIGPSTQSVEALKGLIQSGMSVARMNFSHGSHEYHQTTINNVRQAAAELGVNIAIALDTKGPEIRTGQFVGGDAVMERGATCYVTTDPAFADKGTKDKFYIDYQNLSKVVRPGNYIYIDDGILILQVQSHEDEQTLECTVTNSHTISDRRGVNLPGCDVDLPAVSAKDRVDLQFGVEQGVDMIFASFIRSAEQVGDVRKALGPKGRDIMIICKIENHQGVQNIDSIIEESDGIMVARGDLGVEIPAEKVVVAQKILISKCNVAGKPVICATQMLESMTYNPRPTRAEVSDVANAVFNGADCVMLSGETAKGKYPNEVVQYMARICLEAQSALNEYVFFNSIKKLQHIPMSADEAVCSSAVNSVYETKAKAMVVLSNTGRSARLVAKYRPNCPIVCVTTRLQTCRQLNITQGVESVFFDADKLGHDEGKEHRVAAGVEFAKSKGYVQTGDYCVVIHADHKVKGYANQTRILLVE
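Purified LmPK (0.1 nM) with 0.5 mM PEP and 0.1 mM ADP in imidazole buffer pH 7.2 with MgCl2/KCl, 1 h at room temperature. ATP formed was read by luciferase luminescence and normalized to no-enzyme and uninhibited controls.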
Numbers stand for hits; i = inactive; ? = inconclusive; nt = no result shown; [ ] = remark or other dose. Only some compounds are listed: those with a hit (about 0.95% of all), similar ones and a draw of the others. Unless noted, the call rests on the fitted dose curve; in most records, active means well fitted curve in the direction sought with a large enough effect; inconclusive means small, poorly fitted or top-dose-only effect, or another doubt; inactive means no such curve, though single readings can be large; an effect the other way counts as inactive or inconclusive.

SMILES	TbPYK inhibitor	Giardia FBPA inh	RE007 growth inh	LmPK inh
O=C(Nc1ccc2ccccc2c1)c1onc2c1CCCC2	i	i	3.5µM	i
CNC(CC(=O)c1ccc([N+](=O)[O-])cc1)C(Cl)(Cl)Cl (stereo unspecified)	13µM	i	13µM	i
C/C(=N/NC(=O)c1ccccn1)c1ccco1	?	nt	i	14µM
O=C(Nc1ccccc1)C(Cl)C(=O)c1ccccc1 (stereo unspecified)	i	i	7.1µM	i
Cc1ccc(C)c(N=Cc2cc3c(cc2[N+](=O)[O-])OCO3)c1	i	3.15µM	i	i
COc1ccc(C(=O)Nc2ccc(C)cn2)c(OC)c1	i	i	?	14µM
Cc1cc(C)c(S(=O)(=O)Nc2cc(SCC(=O)O)c(O)c3ccccc23)cc1C	10µM	4µM	i	20µM
Cc1oc(-c2cccc(Br)c2)nc1Cn1c(SCc2cccc(F)c2)nc2cccnc21	i	nt	nt	nt
Cc1ccc(NCCC(=O)c2cccc([N+](=O)[O-])c2)c(C)c1	i	i	5.6µM	i
NC(Cc1ccc(O)c(O)c1)C(=O)O (stereo unspecified)	nt	16µM	nt	nt
COc1ccc(NC(=O)Cc2ccccc2)cn1	i	i	i	i
Cc1ccc(N2C(=O)C3C4C=CC(CNC(=S)Nc5ccc(Cl)cc5)(O4)C3C2=O)cc1 (stereo unspecified)	i	i	22µM	i
COc1ccccc1Nc1nnc(SCC2CCCCO2)s1 (stereo unspecified)	i	i	i	14µM
O=C1/C(=C/c2ccncc2)CCc2ccccc21	?	i	?	13µM
COc1cc(NC(=O)CN(C)CCOc2ccccc2)c(C)cc1[N+](=O)[O-]	i	i	i	i
O=C(Nc1ccc2c(c1)OCO2)c1cccs1	i	i	?	25.1µM
Cc1ccc(N=Cc2cc3c(cc2[N+](=O)[O-])OCO3)cc1[N+](=O)[O-]	i	nt	i	nt
Cc1cccc(NC(=O)c2onc3c2CCCC3)c1C	i	i	4µM	?
Cc1ccccc1NC(=O)CSc1nnc(-c2ccco2)c(-c2ccco2)n1	20µM	1.8µM	i	i
N/C(=N\OC(=O)c1cccc(Cl)c1)c1ccccn1	i	i	i	14µM
Cn1c(/N=C/c2c(O)ccc3ccccc23)nc2ccccc21	i	0.71µM	i	i
COc1ccc(NC(=O)Nc2ccccc2SC)cc1	i	i	i	10µM
Cc1ccc(NC2=C/C(=N\S(=O)(=O)c3cccs3)c3ccccc3C2=O)c(C)c1	i	?	i	i
COc1ccc(S(=O)(=O)Nc2ccc(O)c(Sc3ncn[nH]3)c2)cc1	i	i	i	i
Cn1c(/C=C/c2ccccc2)nc2ccccc21	?	i	?	5µM
SMILES	TbPYK inhibitor	Giardia FBPA inh	RE007 growth inh	LmPK inh
CC(C)(C)c1cc(C(C)(C)C)c(NC(=O)c2c[nH]c3ccccc3c2=O)cc1O	i	nt	nt	nt
O=C1C(=Cc2ccccc2Cl)CCc2ccccc21	32µM	nt	i[18.4 µM]	nt
COc1ccc(COC(=O)N/N=C2/C[C@@H](O)[C@@H](O)[C@@H]3[C@@H]4C(=O)N(Cc5ccccc5)C(=O)[C@H]4CC[C@@H]23)cc1	nt	i[12.9 µM]	nt	nt
CC(=O)SCC(CC(=O)c1ccc(C)cc1)C(=O)O (stereo unspecified)	i	nt	nt	nt
COc1ccc(C(=O)NNC(=O)c2ccccn2)cc1	?	i	10µM	1.3µM
COc1ccc(S(=O)(=O)Nc2cccc3ccc(O)cc23)cc1	i	nt	i	nt
CN(C)C(=O)Oc1ccc(-c2cn3cc(Cl)ccc3n2)cc1	i	i	i	12.6µM
COc1c(Cl)cccc1-c1cn2ccccc2n1	i	i	?	7.1µM
O=C1C=CC(=Nc2ccc3c(c2)Cc2ccccc2-3)O1	i	nt	28µM	nt
CCC(C)C1OC2(C=CC1C)CC1CC(C/C=C(\C)C(OC3CC(OC)C(OC4CC(OC)C(NC(C)=O)C(C)O4)C(C)O3)C(C)/C=C/C=C3\COC4C(O)C(C)=CC(C(=O)O1)C34O)O2 (stereo unspecified) (tested in a mixture with another compound)	i	nt	nt	nt
Cc1cc(-c2n[nH]c(=S)n2/N=C/c2cc([N+](=O)[O-])ccc2Cl)n[nH]1	4µM	i	i	i
S=C(Nc1ccc2nsnc2c1)NC1CCCCC1	i	1.77µM	i	i
CCc1ccc(C2C(C(=O)Nc3ccccc3OC)=C(C)Nc3c(C(=O)Nc4ccc(C)cc4)cnn32)cc1 (stereo unspecified)	i	nt	nt	nt
O=C(O)c1cc[c]([Hg][Cl])cc1	18µM	?	?	nt
Cc1cccc(C(=O)N2CCCCCC2)c1	i	i	i	i
COc1ccc(N2CC(NC(=O)c3cc4ccccc4o3)CC2=O)cc1 (stereo unspecified)	i	nt	nt	nt
Cc1ccc(NC(=O)Cn2cc(C(=O)c3ccco3)c3ccccc32)c(C)c1	i	nt	nt	nt
O=C(OCc1csc(-c2ccccc2)n1)c1cccs1	i	i	i	i
Cn1c(=O)c2c(nc(N3CCCC3)n2C)n(C)c1=O	i	i	i	i
CCCCCCC[n+]1ccc(-c2cc[n+](CCCCCCC)cc2)cc1	i	i	6.3µM	i
CSc1ccccc1NC(=O)Nc1ccc(Cl)cc1	i	i	i	?
Nn1c(Cc2ccc(Br)cc2)n[nH]c1=S	?	?	i	i
CCOC(=O)NNc1ccc(N(CC)CC(C)O)nn1 (stereo unspecified)	i	nt	nt	nt
O=C(Nc1ccc(Cl)cc1Cl)c1cccc(N2C(=O)C=CC2=O)c1	?	nt	1.3µM	i
S=c1[nH]nc(-c2ccc(Cl)cc2Cl)n1Cc1ccccc1	i	i	?	?
SMILES	TbPYK inhibitor	Giardia FBPA inh	RE007 growth inh	LmPK inh
c1ccc(Sc2ccccn2)cc1	i	nt	i	nt
c1ccc2nc3c(nc2c1)CCc1nonc1-3	i	i	i	i
CCCn1c(Cc2ccccc2)n[nH]c1=S	?	i	i	i
Nc1ncnc2c1nc(Sc1ccc(Cl)cc1)n2[C@H]1O[C@@H]2COP(=O)(O)O[C@H]2[C@@H]1O	nt	i	nt	nt
COC(=O)c1sccc1NC(=O)Nc1ccccc1C	i	nt	i	i
O=C(O)C1CCN(Cc2ccccn2)CC1	i	i	i	i
N/C(=N\OC(=O)c1ccc(Cl)cc1)c1ccccn1	?	i	?	5µM
CCOC(=O)NC[C@H](Cc1ccc(OCCc2nc(-c3ccccc3)oc2C)cc1)N/C(C)=C\C(=O)c1ccc(C(F)(F)F)cc1	nt	i	nt	nt
N/C(=N\OC(=O)c1ccc(Cl)c(Cl)c1)c1ccccn1	i	i	i	i
CCOC(=O)CCCNC(=O)N1CCc2nc(-c3ccccc3)c3c(c2C1)CO[C@@H](C)C3	nt	i[12.9 µM]	nt	i[11.5 µM]
COc1ccc(/C=N/N=C2/NC(=O)C(CC(=O)O)S2)cc1OCc1ccccc1Cl (stereo unspecified)	?	i	i	?
COc1cc(Nc2c(C#N)cnc3cc(OCCCN4CCN(C)CC4)c(OC)cc23)c(Cl)cc1Cl	i	nt	nt	nt
